Assay results: the emibetuzumab library of Makowski et al. (2022)
This is one part of the list. The true hit rate is not given.

B1: VH:VL chains; a variant is named by its letters at X, in order (parent)
chain 1: QVQLVQSGAEVKKPGASVKVSCKASGYTFTDYXMHWVRQAPGQGLEWMGXVNPNXXXTTYNQKFEGRVTMTTDTSTSTAYMELRSLRSDDTAVYYCARXNXLDXWGQGTTVTVSS
chain 2: DIQMTQSPSSLSASVGDRVTITCSVSSSVSSIYLHWYQQKPGKAPKLLIYSTSNLASGVPSRFSGSGSGTDFTLTISSLQPEDFATYYCQVYSGYPLTFGGGTKVEIK

Variants of: B1
Test: yeast display scFab, FACS + sequencing
Conditions: with MET
In short: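 A yeast surface library of scFab variants carrying heavy-chain CDR mutations went through two magnetic enrichment rounds on Protein A beads coated with HGFR-Fc, then FACS. For sorting, cells were labelled for 3 h at room temperature with 1 nM HGFR-Fc and anti-Myc in PBSB containing 1% milk, and the top 50% of antigen-positive cells were gated. Input and round-3 sorted populations were deep sequenced in two replicates. A sequence was called an antigen binder if it appeared in both antigen-positive samples and a non-binder if it appeared only in the input.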
For VRRKDFLA, the antigen binding call was “no binding”.
In the case of YRAKDALA, the antigen binding call is reported as “binds”.
With YRRKDALA the antigen binding call was “binds”.
YAKRDALA was tested, and the antigen binding call was “no binding”.
DTTGSDWV was tested, and the antigen binding call was “no binding”.
For VAGTGDVY, the antigen binding call was “no binding”.
In the case of YRGRDVGY, the antigen binding call is reported as “no binding”.
With YRGRGVGY the antigen binding call was “binds”.
For VRGRGVGY, the antigen binding call was “binds”.
In the case of VKGRSVGY, the antigen binding call is reported as “no binding”.
For VTGEDDWY, the antigen binding call was “no binding”.
In the case of DTKAADVA, the antigen binding call is reported as “no binding”.
SEARSDGY was tested, and the antigen binding call was “no binding”.
YKGRGYAD was tested, and the antigen binding call was “no binding”.
For YKGRGDAD, the antigen binding call was “binds”.
For YKGKGFGD, the antigen binding call was “no binding”.
YKGRGFGD was tested, and the antigen binding call was “binds”.
YKGADFGD was tested, and the antigen binding call was “no binding”.
With YKGRGDGD the antigen binding call was “binds”.
With YAGRGDAD the antigen binding call was “no binding”.
SAGRGYGD was tested, and the antigen binding call was “no binding”.
In the case of YGGRGDAD, the antigen binding call is reported as “no binding”.
For YKGRGYGD, the antigen binding call was “binds”.
With YEGGGDVA the antigen binding call was “no binding”.
In the case of VGAEGVWS chain 1 G66S, the antigen binding call is reported as “no binding”.
VEGGGDVD was tested, and the antigen binding call was “no binding”.
In the case of VAGAGDSV, the antigen binding call is reported as “no binding”.
With YAGRGVGD the antigen binding call was “no binding”.
For YAGRGDLD, the antigen binding call was “binds”.
For YKGRGVGD, the antigen binding call was “binds”.
For VKTGGDGD, the antigen binding call was “no binding”.
In the case of YAGRGDVD, the antigen binding call is reported as “no binding”.
With YAGRGDLV the antigen binding call was “no binding”.
For YKGKGDGD, the antigen binding call was “binds”.
VEEEDYSS was tested, and the antigen binding call was “no binding”.
In the case of FRAGGAAA, the antigen binding call is reported as “binds”.
With FAAKTAAA the antigen binding call was “no binding”.
In the case of FRKGGAAA, the antigen binding call is reported as “binds”.
In the case of FRARSAAA, the antigen binding call is reported as “binds”.
YRGGSAGA was tested, and the antigen binding call was “binds”.
In the case of YRGRSAGA, the antigen binding call is reported as “binds”.
DRGRDAGA was tested, and the antigen binding call was “no binding”.
With VKGRADWY the antigen binding call was “no binding”.
In the case of VKTGGAWY, the antigen binding call is reported as “no binding”.
In the case of VKGRGSWY, the antigen binding call is reported as “binds”.
With VKGRGAWY the antigen binding call was “binds”.
For VKGRGFWY, the antigen binding call was “no binding”.
With VAAAGAAV the antigen binding call was “no binding”.
For DKEGGSAD, the antigen binding call was “no binding”.
YKTRSSAD was tested, and the antigen binding call was “binds”.
DKTGDSAD was tested, and the antigen binding call was “binds”.
For YKTRGSLD, the antigen binding call was “binds”.
With DKKEDSAD the antigen binding call was “no binding”.
YKTRGSAD was tested, and the antigen binding call was “binds”.
For VKKESDSY, the antigen binding call was “no binding”.
With YAREDDGA the antigen binding call was “no binding”.
YRRGGSVD was tested, and the antigen binding call was “binds”.
For ARRGGSVD, the antigen binding call was “no binding”.
YRRGTSVD was tested, and the antigen binding call was “binds”.
With DATGGDWA the antigen binding call was “no binding”.
With YRRRGSGA the antigen binding call was “binds”.
In the case of ARRRGSGA, the antigen binding call is reported as “no binding”.
For YRRRGFGA, the antigen binding call was “binds”.
In the case of YRRRGAGA, the antigen binding call is reported as “binds”.
In the case of YARRGDGA, the antigen binding call is reported as “no binding”.
For YRRRGVGA, the antigen binding call was “binds”.
With YARADDSA the antigen binding call was “no binding”.
With DTTGSSGV the antigen binding call was “no binding”.
VEAGDDAA was tested, and the antigen binding call was “no binding”.
With VKGRADLV the antigen binding call was “no binding”.
YKGRGDWY was tested, and the antigen binding call was “binds”.
VEGRGDGY was tested, and the antigen binding call was “no binding”.
With YKGRGDGY the antigen binding call was “binds”.
With VKGRGAGY the antigen binding call was “binds”.
With VKGRGVGY the antigen binding call was “no binding”.
For YKGRGVGY, the antigen binding call was “binds”.
With DAGRGDGY the antigen binding call was “no binding”.
For YTGTSDWY, the antigen binding call was “no binding”.
For VKGKDVGY, the antigen binding call was “no binding”.
In the case of DEGRGDWY, the antigen binding call is reported as “no binding”.
In the case of DKEGGDAS, the antigen binding call is reported as “no binding”.
For DKEGGDVA, the antigen binding call was “no binding”.
DTAEDFGV was tested, and the antigen binding call was “no binding”.
YKGRGAGY was tested, and the antigen binding call was “binds”.
With VGGTSDVF the antigen binding call was “no binding”.
In the case of DGGKNDGS, the antigen binding call is reported as “no binding”.
In the case of DTKRTAGD, the antigen binding call is reported as “no binding”.
With YRRRGVGS the antigen binding call was “binds”.
In the case of YRRRGAGD, the antigen binding call is reported as “binds”.
YRRRGYGD was tested, and the antigen binding call was “binds”.
With YRREGAGD the antigen binding call was “binds”.
VTGEDDVA was tested, and the antigen binding call was “no binding”.
DEGGTDVD was tested, and the antigen binding call was “no binding”.
In the case of DRGGDDLV, the antigen binding call is reported as “no binding”.
With DARGGDVY the antigen binding call was “no binding”.
In the case of YRRRGVGD, the antigen binding call is reported as “binds”.
With YRRRGDGD the antigen binding call was “binds”.
In the case of SEARSDVF, the antigen binding call is reported as “no binding”.
DARGGDWV was tested, and the antigen binding call was “no binding”.
ARRGAAGV was tested, and the antigen binding call was “no binding”.
YRRGASGV was tested, and the antigen binding call was “binds”.
YAGGDSGV was tested, and the antigen binding call was “no binding”.
In the case of YRRGDSGV, the antigen binding call is reported as “binds”.
YTRGAAGV was tested, and the antigen binding call was “no binding”.
DRRGDDGV was tested, and the antigen binding call was “no binding”.
For DARADSLV, the antigen binding call was “no binding”.
